From PubChem
Tb PYK inh: qHTS of Trypanosoma Brucei Inhibitors; TbPYK enzyme, Kinase-Glo Plus ATP luminescence, 45 min; Potency, µM (doses to about 76.8 µM), inactives show top-dose activity, negative = inhibition, usual class: inhibitors; 0.12% of 410,000 active; note: potency is the fitted concentration of half-maximal effect; nearly all actives have a fitted effect of over 50% in size
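Readout: single end-point luminescence (Kinase-Glo Plus, 10 min). Reaction conditions were TbPYK/substrate plus 130 uM ADP, 45 min at RT, pH 7.2 TEA buffer. No-enzyme wells served as controls, and data were normalized before concentration-response fitting.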
HCMV antiviral: qHTS Assay for inhibitors of the human cytomegalovirus (HCMV) | HFF cells, HCMV-luciferase reporter, 72 h; hits give low values | activity change, negative = inhibition, % at 57.5 µM | 4.5% of 410,000 active; in the data active = activity change below about -60%; inconclusive = no clear call, values can overlap the other calls; inactive = above about -39%
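Compounds were evaluated in HFFs infected with an HCMV luciferase reporter virus (MOI 1 PFU/cell). Luciferase in lysates collected 72 h post infection served as the replication measure.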
Sm TGR inh: qHTS Assay for the Inhibitors of Schistosoma Mansoni Peroxiredoxins. purified TGR, DTNB reduction, TNB absorbance 405 nm. Potency, µM (titrated, usually from 114 µM), for the others: top-dose activity change, negative = inhibition, most hits filed as inhibitors. 3% of 360,000 active; note: potency is the fitted concentration of half-maximal effect; nearly all actives have a fitted effect of over 60% in size
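TGR 20 nM + NADPH 100 uM (dispensed conc.), cpd preinc 15 min RT; start with NADPH (500 uM addition) then DTNB (15 mM addition). Kinetic TNB absorbance, 405 nm filter. Four-parameter Hill fit across titration.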
RE007 growth inh: qHTS Assay for Inhibitors of the HIV-1 protein Vpr; Potency, µM (top dose mostly 92.2 µM), for the others: at the highest dose activity change, negative = less growth, most hits filed as inhibitors; 0.21% of 360,000 active; AID 651644, 2012; S. pombe RE007 Vpr strain, BacTiter-Glo ATP luminescence, 24 h; active = well fitted falling curve with a large enough effect; inconclusive = small, poorly fitted or top-dose-only effect; inactive = no such curve, though single readings can be large or run the other way; note: potency is the fitted concentration of half-maximal effect; nearly all actives have a fitted effect of over 50% in size
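Fission yeast strain RE007, carrying one chromosomally integrated HIV-1 vpr copy, was seeded at OD 0.01 in PMG+AL medium with 23 nL pinned compound. After 24 h at 30 °C and 99% humidity, viability was read by BacTiter-Glo luminescence.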
FBPA Giardia inh: qHTS Assay for Inhibitors of Fructose-1,6-bisphosphate Aldolase from Giardia Lamblia; 0.71% of 290,000 active; A8B2U2; purified Giardia FBPA; Potency, µM (top dose mostly 59.6 µM), for the others: at the top dose activity, negative = inhibition, hits mostly inhibitors; note: potency is the fitted concentration of half-maximal effect; nearly all actives have a fitted effect of over 55% in size
Target sequence (A8B2U2 whole entry, looked up): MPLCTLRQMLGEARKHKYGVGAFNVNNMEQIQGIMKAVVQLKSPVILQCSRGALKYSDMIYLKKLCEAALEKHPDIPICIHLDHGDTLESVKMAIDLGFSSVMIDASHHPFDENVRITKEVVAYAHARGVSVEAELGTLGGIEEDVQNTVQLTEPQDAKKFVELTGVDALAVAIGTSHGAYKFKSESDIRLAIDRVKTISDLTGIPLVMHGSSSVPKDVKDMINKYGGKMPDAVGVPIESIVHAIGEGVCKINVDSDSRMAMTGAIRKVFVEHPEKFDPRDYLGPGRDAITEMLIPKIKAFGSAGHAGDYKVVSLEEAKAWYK
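40 nM FBPA preincubated 10 min at RT with compound (up to 57.5 uM final), then substrate plus GAPDH/TPI/NAD/arsenate coupling and diaphorase/resazurin added. Fluorescence read after 20 min at RT, 525/598 nm.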
FMDV antiviral: High Throughput Screening for Foot and Mouth Disease Virus Antivirals; FMDV antiviral cell-based qHTS; Potency, µM (doses to about 57.9 µM), without a hit: at the top dose activity change, negative = inhibition, most hits filed as inhibitors; 1.2% of 410,000 active; calls by dose curve; tested in HEK293T cells; note: read-out not given here; potency is the fitted concentration of half-maximal effect; nearly all actives have a fitted effect of over 45% in size
Starred values were filed as active, the others as inactive; ? = inconclusive; / = no result given; [ ] = dose if it differs, or a comment. Most compounds without a hit are left out; they make up all but 7.7% or so of the library. Unless noted, calls come from the whole dose curve; as a rule, active = well fitted curve in the direction sought with a large enough effect; inconclusive = small, poorly fitted or top-dose-only effect, or another doubt; inactive = no such curve, though single readings can be large; an effect the other way counts as inactive or inconclusive. % is set by controls: 0 for no effect and ±100 for the full control effect.

SMILES	Tb PYK inh	HCMV antiviral	Sm TGR inh	RE007 growth inh	FBPA Giardia inh	FMDV antiviral
CCOC(=O)c1c(C)oc2c1cc(NS(=O)(=O)c1ccc(C(=O)O)cc1)c1ccccc12	-11%	40	28µM*	-7%	?	6%
COc1cccc2c1OC(=O)CC2c1ccc(C)cc1 (stereo not given)	/	/	/	/	29%[89.2 µM]	/
COC(=O)[C@H]1[C@H](CO)[C@H]2Cn3c(cccc3=O)[C@@H]1N2CC1CC1	/	-10	/	/	/	/
Cc1nc2cc(C(F)(F)F)ccc2n1C1CCN(CC(=O)NC(C)(C)C)CC1	-16%	-82*	1%	-19%	5%	-17%
Cc1ccc(N2C(=O)C(Cl)=C(NCCO)C2=O)c(C)c1	-11%	36	8.9µM*	-2%	10%	0%
O=C(O)CN1C(=O)/C(=C\c2cccc(OCc3ccccc3)c2)SC1=S	-8%	7	0.5µM*	14%	28%	0%
COc1ccc(/C=C2/SC(=S)N(CCCC(=O)N3CCN(C)CC3)C2=O)cc1	-16%	-100*	-9%	-4%	-3%	13%
Brc1c(-c2ccccc2)nc2n1Cc1ccccc1-2	3%	-84*	-2%	-21%	-1%	-13%
CCOC(=O)CCc1c(C)nc(SCC(=O)O)c(C#N)c1C	32µM*	38	5%	6%	1%	14%
COc1cc(O)cc2c1C(=O)O[C@@H](C)CCCC(=O)CCCCC2	1%	?	-16%	5%	6%	-11%
O=C(N[C@@H]1CC[C@H](CCn2cc(-c3ccccn3)nn2)O[C@@H]1CO)c1ccncc1	/	-12	/	-13%	/	-17%
CCn1c(=O)c(=O)n(CC)c2cc(N3CCCCC3)c(NC(=O)c3cccc(OC)c3)cc21	-6%	-2	5%	/	/	-16%
Cc1ccccc1-c1nc(CS(=O)CC(=O)NC2CCCC2)c(C)o1 (stereo not given)	-13%	-15	0%	-7%	/	22%
COC(=O)c1c(SCC(=O)Nc2cccc(Cl)c2C)[nH]c2ccccc2c1=O	-5%	-3	4%	/	/	-15%
CCCCC	-4%	/	/	/	/	/
COc1ccc(CCNC(=O)/C(C#N)=C/c2cccc(OCc3ccccc3)c2)cc1OC	-5%	28	0%	-1%	-6%	28µM*
COc1ccc(N(CC(=O)N/N=C/c2ccco2)S(=O)(=O)c2ccccc2)cc1	2%	-22	28µM*	4%	8%	/
Cc1ccc(-n2nc(-c3ccco3)cc2C(=O)O)c(C)c1	-6%	-27	11µM*	-10%	-17%	7%
COC(=O)C12CCC(C)(c3nc4ccccc4nc31)C2(C)C (stereo not given)	1%	-30	/	11%	-2%	-25%
CNC(=O)C(N)CSC(C)C1=C(C)c2cc3[n-]c(cc4nc(cc5[n-]c(cc1n2)c(C)c5CCC(=O)O)C(CCC(=O)O)=C4C)c(C)c3C(C)SCC(N)C(=O)NC.[Fe+2] (stereo not given)	1%	/	/	/	/	/
Cc1ccc(N(C)S(=O)(=O)c2cccc(C(=O)Nc3ccc(C)cn3)c2)cc1	-4%	-23	-1%	0%	/	40µM*
CCC1(C)Cc2nc3[nH]c(=S)n(-c4ccccc4)c(=O)c3cc2CO1 (stereo not given)	-6%	-63*	0%	20%	1%	-29%
COc1ccc(OC)c(NC(=O)CCCOc2cc(=O)n(C)c3ccccc23)c1	10%	6	-15%	/	/	-10%
CCOC(=O)Cn1c(=O)n(C2CCCCC2)c2nc(-c3cccc(C)c3)nc(C(N)=O)c21	5%	3	-2%	/	/	-4%
N#C/C=C/C(=C\Nc1ccc(Cl)cc1)S(=O)(=O)c1ccccc1	-5%	?	?	15%	7%	-16%
SMILES	Tb PYK inh	HCMV antiviral	Sm TGR inh	RE007 growth inh	FBPA Giardia inh	FMDV antiviral
O=C(CSc1nc2c(sc3ccccc32)c(=O)n1CCCC(=O)NC1CCCC1)Nc1ccc(F)cc1	0%	-28	-2%	/	/	-5%
CC(=O)N1c2ccc(S(=O)(=O)N3CCCCCC3)cc2CC1C(=O)NCc1ccccc1F (stereo not given)	-1%	-12	-1%	/	/	-16%
COCCNC(=S)N/N=C/c1ccccc1C(=O)O	-4%	-5	0%	10%	?	9%
COc1ccc(/C=N\N=C(N)N)cc1	1%	?	7%	-29%	6%	-13%
O=c1cc(-c2ccc(O)cc2)oc2c1ccc1ccccc12	4%	-13	-4%	3%	/	-19%
O=C(Cc1sc(-c2ccccc2Cl)nc1-c1ccccc1)Nc1ccc(F)cc1	-5%	-60*	-4%	-1%	-4%	-7%
CCOC(=O)c1c(-c2ccc(OC)cc2)csc1NC(=O)COc1ccc2c(C)cc(=O)oc2c1	-2%	-36	1%	4%	1%	-21%
COc1ccc(/C=N\Nc2ccc([N+](=O)[O-])cc2[N+](=O)[O-])c(C(=O)O)c1OC	-27%	-27	8.9µM*	-9%	16%	-12%
Cc1ccc(SCC(=O)NC2CCS(=O)(=O)C2)cc1 (stereo not given)	2%	-65*	-28%	11%	2%	-2%
O=C(CSc1nnc2ccccn12)NCc1ccc2c(c1)OCO2	0%	-79*	3%	-13%	-1%	13%
COc1ccc(CC(=O)Nc2ccc3nc(Nc4ccc(OC)cc4)cc(C)c3c2)cc1	6%	-86*	-2%	/	/	-29%
Cc1ccc(/C=C/C(=O)O)cc1S(=O)(=O)Nc1ccc(C(=O)O)cc1	-5%	0	35µM*	4%	-14%	1%
Clc1ccc2c(c1)C1OCCC1C(c1ccco1)N2 (stereo not given)	-22%	152	32µM*	-8%	-16%	10%
CCOc1ccc(S(=O)(=O)Nc2cc3c(C(=O)OCc4ccccc4)c(C)oc3c3ccccc23)cc1	-4%	-84*	-27%	/	/	6%
COc1ccc(C(=O)/C=C/Sc2nc3ccccc3o2)cc1	2%	-105*	0.32µM*	13%	-2%	?
CCn1nc(C)cc1C(=O)N1CCCC(N2CCN(c3cccc(Cl)c3)CC2)C1 (stereo not given)	/	-37	2%	/	/	/
C=C(C)[C@H]1CC[C@]2(C(=O)O)CC[C@]3(C)[C@@H](CC[C@H]4[C@@]5(C)CC[C@@H](O)C(C)(C)[C@@H]5CC[C@@]43C)[C@H]12	/	/	/	/	5%[21.7 µM]	/
COc1ccc(O)c(-c2cc(C(F)(F)C(F)F)nc(-c3ccccc3)n2)c1	-5%	-36	2%	-1%	3%	?
O=C(C1CCCN(C2CC(=O)N(c3ccc(F)cc3)C2=O)C1)N1CCCC1 (stereo not given)	-1%	34	?	45µM*	/	-8%
CCCCNC(=O)CCn1c(=O)c2cccn2c2cccnc21	-7%	1	8%	/	/	-2%
O=c1c2c(nc3c(-c4ccc(Cl)cc4)c[nH]n13)CCCC2	0%	-78*	-11%	-11%	13%	22µM*
